Response data for 16 compounds are collected here from PubChem BioAssay AID602197 (NMMLSC, 2012).

This is one part of the list. A number with no mark means an inactive call. No stated cut-off is given here; in the data, active means response above about 24%; inactive means the rest.

This test is described as follows: yeast V-ATPase proton pumping modulators, confirmation, S. cerevisiae, pH-sensitive GFP, second cherry-pick (AID 602197).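 Further: plate controls were vehicle wells for no effect and positive control wells for full effect.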 To be noted: S. cerevisiae pHLuorin cytosolic pH, V-ATPase proton transport; at 10 µM; hits give high values.
Regarding `Cc1cc(CO)nn1-c1ccc([N+](=O)[O-])cc1`, the response was 2.63%.
As for `O=S1(=O)C=C(SCCN2CCCC2)c2ccccc21`, the figure is -0.88%; as for `COc1ccc(CCN2C(=O)N(c3ccc(OC)cc3)C(=O)C2CC(=O)Nc2ccc(OC)cc2)cc1` (stereo unspecified), -1%.
In the case of `CCOc1ccc(CCNC(=O)C2=C(C)C(=O)OC23CCC(C)CC3)cc1OCC` (stereo unspecified) it was 5.21%.
Turning to `CCCc1nnc(NC(=O)c2cc(OC)cc(OC)c2)s1`, the response was -0.87%.
For the compound `COc1cc2c(cc1/C=C1/NC(=O)N(c3ccccc3)C1=O)OCO2`, the response is -0.72%.
In the case of `COc1ccc(N2CCN(C(=O)/C(C#N)=C/c3ccccc3)CC2)cc1` it was -3.48%; in that of `O=C(COC(=O)c1ccccc1Br)Nc1nnc(-c2ccccc2)o1`, 3.01%; in that of `O=C(COc1cc2oc(=O)c3c(c2cc1Cl)CCC3)NCCCN1CCOCC1`, 2.9%.
As for `OCc1nc(CO)n(Cc2ccccc2)n1`, the figure is -7.16%; as for `Cc1ccc(C(=O)Nc2nc3ccc(Cl)cc3s2)o1`, -0.02%; as for `COc1ccc(C(=O)N(Cc2ccccc2)c2ccc(C)cc2)cc1S(=O)(=O)N1CCOCC1`, -6.57%.
As for `COC(=O)c1c(-c2ccc(C)cc2)csc1N`, the figure is 0.92%; as for `Cc1ccc2nc(-c3ccncc3)cc(C(=O)Nc3ccc(OC(F)F)cc3)c2c1`, 2.3%; as for `CCOC(=O)COc1cc(O)c2c(=O)cc(-c3ccccc3)oc2c1`, -3.04%.
Take `C/C=C/C(=O)OCc1csc(CC(=O)Nc2ccccc2C)n1`: the response was -3.22%.
